Source: ChEMBL document CHEMBL1961873, “Compounds: GSK PKIS; Assays: Nanosyn kinase panel” (2012)

How the values were obtained:
[1] = target: T1, Tyrosine-protein kinase ITK/TSK (Homo sapiens) (UniProt Q08881); conditions: at 1 µM;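 also: values are mean percent inhibition of ITK from the GSK PKIS screen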
T1 sequence (whole entry): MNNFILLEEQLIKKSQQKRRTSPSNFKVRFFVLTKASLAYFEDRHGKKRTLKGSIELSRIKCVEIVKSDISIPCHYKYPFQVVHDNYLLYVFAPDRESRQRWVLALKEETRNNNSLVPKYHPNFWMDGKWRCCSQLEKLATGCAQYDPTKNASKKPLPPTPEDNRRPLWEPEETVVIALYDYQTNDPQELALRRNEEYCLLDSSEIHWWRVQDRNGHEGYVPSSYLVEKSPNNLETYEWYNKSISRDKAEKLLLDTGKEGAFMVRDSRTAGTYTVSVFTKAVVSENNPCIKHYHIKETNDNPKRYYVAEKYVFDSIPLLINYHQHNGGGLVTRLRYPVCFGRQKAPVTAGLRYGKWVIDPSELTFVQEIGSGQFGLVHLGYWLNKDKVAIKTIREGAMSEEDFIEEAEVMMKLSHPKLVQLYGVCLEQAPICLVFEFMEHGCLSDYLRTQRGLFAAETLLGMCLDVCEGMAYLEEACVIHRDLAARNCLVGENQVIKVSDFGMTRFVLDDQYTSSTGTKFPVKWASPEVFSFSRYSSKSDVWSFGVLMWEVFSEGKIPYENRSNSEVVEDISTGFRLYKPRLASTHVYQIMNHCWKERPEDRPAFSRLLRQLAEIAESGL

[2] = target: Tyrosine-protein kinase JAK1 (Homo sapiens) (UniProt P23458); conditions: at 0.1 µM
[3] = target: Tyrosine-protein kinase JAK1 (Homo sapiens) (UniProt P23458); conditions: at 1 µM
[4] = target: Tyrosine-protein kinase JAK2 (Homo sapiens) (UniProt O60674); conditions: at 0.1 µM
[5] = target: Tyrosine-protein kinase JAK2 (Homo sapiens) (UniProt O60674); conditions: at 1 µM
[6] = target: T2, Tyrosine-protein kinase JAK3 (Homo sapiens) (UniProt P52333); conditions: at 0.1 µM
T2 sequence (whole entry): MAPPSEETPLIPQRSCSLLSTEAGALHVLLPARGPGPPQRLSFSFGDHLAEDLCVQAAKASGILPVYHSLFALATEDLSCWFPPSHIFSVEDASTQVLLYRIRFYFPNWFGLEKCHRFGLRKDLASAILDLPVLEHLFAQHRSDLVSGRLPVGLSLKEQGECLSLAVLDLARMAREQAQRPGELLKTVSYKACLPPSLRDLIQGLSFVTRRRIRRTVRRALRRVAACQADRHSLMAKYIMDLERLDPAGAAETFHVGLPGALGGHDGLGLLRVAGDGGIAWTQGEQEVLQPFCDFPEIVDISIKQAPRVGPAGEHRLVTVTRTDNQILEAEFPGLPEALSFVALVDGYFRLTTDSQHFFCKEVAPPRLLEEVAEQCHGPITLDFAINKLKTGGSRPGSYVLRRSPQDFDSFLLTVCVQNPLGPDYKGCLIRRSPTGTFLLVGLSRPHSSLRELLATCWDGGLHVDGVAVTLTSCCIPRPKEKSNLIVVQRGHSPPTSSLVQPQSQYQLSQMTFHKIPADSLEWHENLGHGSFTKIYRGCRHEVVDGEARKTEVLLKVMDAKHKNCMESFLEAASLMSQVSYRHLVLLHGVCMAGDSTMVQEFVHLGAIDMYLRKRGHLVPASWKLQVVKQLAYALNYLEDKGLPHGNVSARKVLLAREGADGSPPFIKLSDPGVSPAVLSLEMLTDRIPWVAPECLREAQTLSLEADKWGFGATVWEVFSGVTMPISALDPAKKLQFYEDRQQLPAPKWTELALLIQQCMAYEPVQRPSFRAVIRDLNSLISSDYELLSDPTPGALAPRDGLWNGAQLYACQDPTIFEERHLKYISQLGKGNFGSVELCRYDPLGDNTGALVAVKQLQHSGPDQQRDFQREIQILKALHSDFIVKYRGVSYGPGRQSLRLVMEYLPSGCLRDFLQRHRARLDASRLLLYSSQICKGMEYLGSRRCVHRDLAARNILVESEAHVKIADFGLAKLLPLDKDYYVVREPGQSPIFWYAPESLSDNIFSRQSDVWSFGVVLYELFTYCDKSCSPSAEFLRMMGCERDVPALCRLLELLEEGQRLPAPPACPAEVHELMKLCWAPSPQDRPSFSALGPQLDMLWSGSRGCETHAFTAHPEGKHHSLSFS

[7] = target: T2, Tyrosine-protein kinase JAK3 (Homo sapiens); conditions: at 1 µM
[8] = target: Vascular endothelial growth factor receptor 2 (Homo sapiens) (UniProt P35968); conditions: at 0.1 µM
[9] = target: Vascular endothelial growth factor receptor 2 (Homo sapiens) (UniProt P35968); conditions: at 1 µM
[10] = target: Mast/stem cell growth factor receptor Kit (Homo sapiens) (UniProt P10721); conditions: at 0.1 µM
[11] = target: Mast/stem cell growth factor receptor Kit (Homo sapiens) (UniProt P10721); conditions: at 1 µM
[12] = system: Mast/stem cell growth factor receptor Kit (Homo sapiens), P10721 [D816V]; conditions: at 0.1 µM
[13] = system: Mast/stem cell growth factor receptor Kit (Homo sapiens), P10721 [D816V]; conditions: at 1 µM
[14] = system: Mast/stem cell growth factor receptor Kit (Homo sapiens), P10721 [T670I]; conditions: at 0.1 µM
[15] = system: Mast/stem cell growth factor receptor Kit (Homo sapiens), P10721 [T670I]; conditions: at 1 µM
[16] = system: Mast/stem cell growth factor receptor Kit (Homo sapiens), P10721 [V560G]; conditions: at 0.1 µM
[17] = system: Mast/stem cell growth factor receptor Kit (Homo sapiens), P10721 [V560G]; conditions: at 1 µM
[18] = target: Tyrosine-protein kinase Lck (Homo sapiens) (UniProt P06239); conditions: at 0.1 µM
[19] = target: Tyrosine-protein kinase Lck (Homo sapiens) (UniProt P06239); conditions: at 1 µM
[20] = target: Leukocyte tyrosine kinase receptor (Homo sapiens) (UniProt P29376); conditions: at 0.1 µM
Chain of Leukocyte tyrosine kinase receptor (Homo sapiens) (P29376 whole entry): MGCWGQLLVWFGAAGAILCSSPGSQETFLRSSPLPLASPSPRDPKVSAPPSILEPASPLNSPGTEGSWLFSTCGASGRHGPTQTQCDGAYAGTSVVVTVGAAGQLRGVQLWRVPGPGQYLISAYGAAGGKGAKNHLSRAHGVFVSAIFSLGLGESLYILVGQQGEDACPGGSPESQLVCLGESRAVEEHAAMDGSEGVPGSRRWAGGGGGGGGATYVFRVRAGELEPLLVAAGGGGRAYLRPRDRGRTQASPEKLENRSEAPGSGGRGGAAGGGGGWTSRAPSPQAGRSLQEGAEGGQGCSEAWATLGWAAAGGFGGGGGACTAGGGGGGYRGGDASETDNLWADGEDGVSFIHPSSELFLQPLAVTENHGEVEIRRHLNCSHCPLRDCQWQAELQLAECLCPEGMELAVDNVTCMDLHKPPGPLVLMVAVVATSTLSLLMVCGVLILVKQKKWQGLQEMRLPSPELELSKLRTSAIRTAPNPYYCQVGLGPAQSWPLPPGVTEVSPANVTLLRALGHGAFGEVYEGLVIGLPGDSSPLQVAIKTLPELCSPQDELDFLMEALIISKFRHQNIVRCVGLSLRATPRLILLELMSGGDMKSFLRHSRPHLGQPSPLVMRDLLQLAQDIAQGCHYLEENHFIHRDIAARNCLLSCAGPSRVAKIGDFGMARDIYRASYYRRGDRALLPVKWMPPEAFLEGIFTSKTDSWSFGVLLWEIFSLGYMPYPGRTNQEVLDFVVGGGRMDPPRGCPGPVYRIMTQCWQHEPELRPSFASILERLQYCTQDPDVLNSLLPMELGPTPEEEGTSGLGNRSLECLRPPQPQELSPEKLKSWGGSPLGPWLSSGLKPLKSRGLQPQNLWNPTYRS

Chain of Mast/stem cell growth factor receptor Kit (Homo sapiens), P10721 [T670I] (P10721 whole entry T670I): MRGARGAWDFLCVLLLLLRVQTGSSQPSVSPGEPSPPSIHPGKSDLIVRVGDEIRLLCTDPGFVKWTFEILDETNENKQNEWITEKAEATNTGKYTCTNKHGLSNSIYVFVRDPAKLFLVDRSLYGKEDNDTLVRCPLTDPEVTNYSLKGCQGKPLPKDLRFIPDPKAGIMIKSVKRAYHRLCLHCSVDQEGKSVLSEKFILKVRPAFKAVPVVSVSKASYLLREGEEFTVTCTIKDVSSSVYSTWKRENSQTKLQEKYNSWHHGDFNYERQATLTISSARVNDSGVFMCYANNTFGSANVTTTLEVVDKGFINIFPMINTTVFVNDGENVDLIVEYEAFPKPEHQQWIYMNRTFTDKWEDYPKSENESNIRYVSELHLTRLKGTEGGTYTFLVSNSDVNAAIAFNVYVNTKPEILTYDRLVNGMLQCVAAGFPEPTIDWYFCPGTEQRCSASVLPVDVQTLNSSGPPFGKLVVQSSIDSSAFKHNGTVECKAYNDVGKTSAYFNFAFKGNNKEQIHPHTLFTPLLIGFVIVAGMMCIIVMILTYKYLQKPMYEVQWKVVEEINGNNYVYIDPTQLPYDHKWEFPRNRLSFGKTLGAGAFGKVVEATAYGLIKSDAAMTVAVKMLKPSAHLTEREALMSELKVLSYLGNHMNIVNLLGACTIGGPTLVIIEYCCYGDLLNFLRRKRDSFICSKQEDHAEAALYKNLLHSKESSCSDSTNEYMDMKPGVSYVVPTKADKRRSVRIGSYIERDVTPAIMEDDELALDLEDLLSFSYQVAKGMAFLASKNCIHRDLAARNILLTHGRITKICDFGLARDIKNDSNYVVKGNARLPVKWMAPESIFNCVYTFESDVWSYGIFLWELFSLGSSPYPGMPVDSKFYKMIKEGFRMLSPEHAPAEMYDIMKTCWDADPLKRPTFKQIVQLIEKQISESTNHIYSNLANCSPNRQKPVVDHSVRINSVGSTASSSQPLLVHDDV
Chain of Vascular endothelial growth factor receptor 2 (Homo sapiens) (P35968 whole entry): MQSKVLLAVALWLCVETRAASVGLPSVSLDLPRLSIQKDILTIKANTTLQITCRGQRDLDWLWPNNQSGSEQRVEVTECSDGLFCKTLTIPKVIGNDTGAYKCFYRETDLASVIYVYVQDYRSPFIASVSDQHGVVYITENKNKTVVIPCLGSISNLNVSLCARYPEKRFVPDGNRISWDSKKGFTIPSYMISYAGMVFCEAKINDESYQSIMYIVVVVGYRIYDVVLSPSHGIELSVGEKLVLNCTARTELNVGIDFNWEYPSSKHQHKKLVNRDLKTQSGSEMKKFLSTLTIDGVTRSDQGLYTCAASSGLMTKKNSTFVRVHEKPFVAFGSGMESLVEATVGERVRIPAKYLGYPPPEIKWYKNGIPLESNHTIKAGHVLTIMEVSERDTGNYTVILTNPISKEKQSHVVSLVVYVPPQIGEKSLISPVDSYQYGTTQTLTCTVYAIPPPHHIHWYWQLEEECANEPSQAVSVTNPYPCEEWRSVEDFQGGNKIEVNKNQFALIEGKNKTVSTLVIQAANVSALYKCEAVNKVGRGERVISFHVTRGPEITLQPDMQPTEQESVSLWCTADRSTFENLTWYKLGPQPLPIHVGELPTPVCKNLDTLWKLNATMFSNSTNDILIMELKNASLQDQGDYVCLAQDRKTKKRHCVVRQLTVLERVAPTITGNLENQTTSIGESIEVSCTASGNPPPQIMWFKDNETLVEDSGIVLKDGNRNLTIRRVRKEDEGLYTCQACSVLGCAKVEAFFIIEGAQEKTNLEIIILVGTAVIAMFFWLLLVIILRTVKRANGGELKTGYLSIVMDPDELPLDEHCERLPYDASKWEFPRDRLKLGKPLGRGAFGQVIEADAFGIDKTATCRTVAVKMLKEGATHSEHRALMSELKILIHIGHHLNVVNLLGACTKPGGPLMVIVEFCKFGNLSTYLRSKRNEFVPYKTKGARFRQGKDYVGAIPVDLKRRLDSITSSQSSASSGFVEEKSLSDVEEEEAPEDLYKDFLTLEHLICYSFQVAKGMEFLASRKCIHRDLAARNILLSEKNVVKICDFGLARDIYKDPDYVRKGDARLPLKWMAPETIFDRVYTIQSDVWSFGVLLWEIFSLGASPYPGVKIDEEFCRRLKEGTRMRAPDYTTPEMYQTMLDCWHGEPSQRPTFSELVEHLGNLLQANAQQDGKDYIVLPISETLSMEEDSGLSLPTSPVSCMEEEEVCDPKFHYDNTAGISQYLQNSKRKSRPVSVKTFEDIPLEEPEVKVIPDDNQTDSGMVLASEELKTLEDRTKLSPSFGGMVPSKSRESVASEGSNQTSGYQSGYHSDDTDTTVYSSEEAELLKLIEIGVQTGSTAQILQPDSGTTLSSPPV
Chain of Mast/stem cell growth factor receptor Kit (Homo sapiens), P10721 [V560G] (P10721 whole entry V560G): as the sequence (P10721 whole entry T670I) above, with V560G, I670T counted along it
Chain of Mast/stem cell growth factor receptor Kit (Homo sapiens), P10721 [D816V] (P10721 whole entry D816V): as the sequence (P10721 whole entry T670I) above, with I670T, D816V counted along it
Chain of Tyrosine-protein kinase Lck (Homo sapiens) (P06239 2-509 limits assumed): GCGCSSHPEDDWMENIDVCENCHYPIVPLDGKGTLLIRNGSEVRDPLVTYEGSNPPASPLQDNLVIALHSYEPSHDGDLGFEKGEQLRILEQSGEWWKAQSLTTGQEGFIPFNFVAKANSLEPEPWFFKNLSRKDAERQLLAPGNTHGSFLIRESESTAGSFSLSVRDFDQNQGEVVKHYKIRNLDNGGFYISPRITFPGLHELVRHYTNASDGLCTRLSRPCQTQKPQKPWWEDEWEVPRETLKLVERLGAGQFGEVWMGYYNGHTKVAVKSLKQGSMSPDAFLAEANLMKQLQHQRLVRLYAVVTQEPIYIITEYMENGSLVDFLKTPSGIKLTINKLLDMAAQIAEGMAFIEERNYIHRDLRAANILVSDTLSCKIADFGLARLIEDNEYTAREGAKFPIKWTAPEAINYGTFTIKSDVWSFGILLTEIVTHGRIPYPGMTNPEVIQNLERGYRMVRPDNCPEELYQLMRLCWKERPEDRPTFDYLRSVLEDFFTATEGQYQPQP
Chain of Tyrosine-protein kinase JAK2 (Homo sapiens) (O60674 whole entry): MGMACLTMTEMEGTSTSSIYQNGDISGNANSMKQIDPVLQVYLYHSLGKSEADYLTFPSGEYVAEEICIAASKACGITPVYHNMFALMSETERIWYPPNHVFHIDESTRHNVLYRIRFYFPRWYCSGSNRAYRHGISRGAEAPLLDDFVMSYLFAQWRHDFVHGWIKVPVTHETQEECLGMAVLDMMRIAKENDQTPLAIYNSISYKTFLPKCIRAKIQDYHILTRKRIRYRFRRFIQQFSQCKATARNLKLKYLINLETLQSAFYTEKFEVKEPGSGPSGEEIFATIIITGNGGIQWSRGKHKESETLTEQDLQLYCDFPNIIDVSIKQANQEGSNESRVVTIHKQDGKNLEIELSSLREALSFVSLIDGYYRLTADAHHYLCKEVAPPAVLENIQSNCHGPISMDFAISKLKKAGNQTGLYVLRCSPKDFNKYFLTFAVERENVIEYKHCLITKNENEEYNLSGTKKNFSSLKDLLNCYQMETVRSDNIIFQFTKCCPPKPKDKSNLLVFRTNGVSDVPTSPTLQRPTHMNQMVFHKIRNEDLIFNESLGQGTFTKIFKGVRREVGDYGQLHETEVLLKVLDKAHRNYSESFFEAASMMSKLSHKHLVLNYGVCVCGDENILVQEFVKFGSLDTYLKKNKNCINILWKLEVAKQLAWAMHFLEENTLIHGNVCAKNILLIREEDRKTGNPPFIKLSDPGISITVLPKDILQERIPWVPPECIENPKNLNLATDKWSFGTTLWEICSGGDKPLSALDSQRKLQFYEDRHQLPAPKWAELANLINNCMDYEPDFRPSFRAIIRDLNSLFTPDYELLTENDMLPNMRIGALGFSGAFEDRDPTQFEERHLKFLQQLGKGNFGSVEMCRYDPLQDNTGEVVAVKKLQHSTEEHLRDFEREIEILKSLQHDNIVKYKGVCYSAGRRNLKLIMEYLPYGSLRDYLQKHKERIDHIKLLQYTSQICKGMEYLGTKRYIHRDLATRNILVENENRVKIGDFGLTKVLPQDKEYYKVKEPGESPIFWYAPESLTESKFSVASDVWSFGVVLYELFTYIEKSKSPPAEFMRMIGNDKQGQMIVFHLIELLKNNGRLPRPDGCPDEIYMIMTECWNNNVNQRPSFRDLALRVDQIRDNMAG
Chain of Mast/stem cell growth factor receptor Kit (Homo sapiens) (P10721 whole entry): as the sequence (P10721 whole entry T670I) above, with I670T counted along it

Row | SMILES | inhibition [1] | inhibition [2] | inhibition [3] | inhibition [4] | inhibition [5] | inhibition [6] | inhibition [7] | inhibition [8] | inhibition [9] | inhibition [10] | inhibition [11] | inhibition [12] | inhibition [13] | inhibition [14] | inhibition [15] | inhibition [16] | inhibition [17] | inhibition [18] | inhibition [19] | inhibition [20]
1 | COc1cc2ncn(-c3cc(OCCc4ccccc4)c(C(N)=O)s3)c2cc1OC | 2.27% | 1.72% | -5.52% | 0.93% | 0.41% | -0.27% | -0.4% | 3.48% | 17% | 0.95% | 5.42% | 5.33% | -0.63% | 0.21% | -1.17% | -2.95% | -0.35% | 2.24% | 5.88% | 1.89%
2 | C[C@@H](Oc1cc(-n2cnc3ccc(OCC4CCN(C)CC4)cc32)sc1C(N)=O)c1ccccc1Cl | 3.2% | 8.98% | 6.05% | 1.61% | 2.26% | -1.46% | 29.3% | 7.07% | 36.4% | 5.23% | 8.33% | 5.13% | 8.23% | 0.47% | 5.37% | -4.48% | 0.38% | 7.42% | 29.8% | 4.38%
3 | O=C(Nc1ccc(Oc2ccc3[nH]c(NC(=O)c4ccccc4)nc3c2)cc1)Nc1cc(C(F)(F)F)ccc1F | 2.09% | 1.88% | 7.18% | 1.51% | 4.06% | -0.16% | 9.29% | – | – | 10.4% | 85.1% | 1.52% | 4.26% | 5.51% | 52.1% | 10.4% | 67% | 2.25% | 14.4% | 1.84%
4 | COc1ccc(C2=C(N3CCc4ccccc43)C(=O)NC2=O)cc1 | 2.26% | 3.92% | 7.64% | 2.9% | 3.26% | -0.7% | 1.63% | 8.98% | 14.5% | 7.63% | 15.1% | 3.56% | 3.25% | 6.38% | 5.55% | 3.19% | 4.55% | 4.42% | 4.16% | 5.23%
5 | C#Cc1cccc(Nc2ncnc3ccc(OCCCCNCCS(C)(=O)=O)cc23)c1 | -2.14% | 0.29% | 13.4% | 1% | 0.71% | -4.71% | -3.57% | 14.2% | 19.6% | 4.93% | 7.12% | 5.01% | 8.8% | 1.97% | 9.5% | -0.82% | 4.36% | 0.24% | 13.5% | 5.05%
6 | CCS(=O)(=O)c1ccc(OC)c(Nc2ncc(-c3ccccc3Cl)o2)c1 | 1.73% | 5.17% | -2.96% | 1.84% | 0.94% | 0.9% | 4.04% | 8.35% | 33.8% | 17.3% | 85.2% | 0.9% | 0.58% | 0.14% | 24.3% | 3.4% | 8.88% | 4.24% | 10.2% | 1.67%
7 | COc1ccc2ncn(-c3cc(O[C@H](C)c4ccccc4Cl)c(C(N)=O)s3)c2c1 | -2.51% | -3.1% | 2.15% | 1.31% | 1.04% | -7% | -5.28% | 3.61% | 13.4% | 4.64% | 23.1% | 2.74% | 7.75% | 2.4% | 7.3% | -1.68% | 0.26% | -2.03% | -1.76% | 2.73%
8 | O=C(Nc1n[nH]c2nc(-c3ccco3)ccc12)C1CC1 | 2.43% | -0.37% | -0.27% | 0.87% | 2.09% | 0.01% | 2.11% | 7.28% | 14% | 3.39% | 1.57% | -0.41% | 0.03% | 1.03% | 2.02% | 3.13% | 6.74% | 1.24% | 3.59% | 1.06%
9 | CCS(=O)(=O)c1ccc(OC)c(Nc2ncc(-c3cccc(-c4ccccc4F)c3)o2)c1 | 2.37% | -2.17% | 1.93% | 0.19% | 2.27% | 1.2% | 13.9% | 66.9% | 89.5% | 53.7% | 90.9% | -0.16% | 6.62% | 2.77% | 19.6% | 4.79% | 19.7% | 9.89% | 55.8% | 1.34%
10 | O=C(Nc1n[nH]c2cc(-c3cc(F)ccc3F)ccc12)C1CC1 | 7.94% | 3.49% | 8.44% | 1.64% | 1.73% | -0.26% | -0.99% | 6.28% | 12% | 4.01% | 7.05% | 1.5% | 3.88% | 2.63% | 3.43% | 1.22% | 1.15% | 1.37% | 6.57% | 6.64%
11 | CCc1cccc(CC)c1/C=C/c1cncc(C(=O)NC)c1 | 2.29% | 2.03% | – | 1.99% | 1.71% | -1.8% | 0.86% | 6.02% | 8.91% | 1% | 0.22% | 2.9% | 0.24% | 1.07% | 2.14% | -2.51% | 4.63% | 3.18% | 4.94% | 1.51%
